Compounds with a hit are over-represented: about 1.6% of the library has one in this group of screens.
BJeLR viability: kills HRASV12-expressing BJeLR cells. BJeLR (HRASV12) viability, CellTiter-Glo ATP luminescence, 48 h. inhibition, % (no concentration beside the values). 300,000 compounds, 0.17% hits. AID 1554; in the data active = inhibition above about 50%; inconclusive = no clear call, values can overlap the other calls
RN4220 kill: kills Staphylococcus aureus RN4220 | inhibition, % (concentration not given with the values) | S. aureus RN4220 growth, OD600, 16 h | AID 1259311 | 330,000 compounds, 0.33% hits; in the data active = inhibition above about 85%;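 note: plate controls were untreated cells for no effect and reference antibiotic for full effect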
PfHsp40 yeast: restores yeast growth despite PfHsp40 toxicity | S. cerevisiae expressing PfHsp40, growth rescue, ATP luminescence | growth rescue, % at 12.5 µM | 340,000 compounds, 0.68% hits | AID 504582; in the data active = growth rescue above about 28%, passing the limit was not always enough; inconclusive = no clear call, values can overlap the other calls;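 note: yeast W303a lacking pdr1 and pdr3 grown in galactose medium; growth measured after three days at 30 °C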
CCHFV vOTU inh: CCHFV vOTU protease inhibition; Pep-AMC fluorescence; inhibition, % at 11.5 µM; 370,000 compounds, 0.55% hits; in the data active = inhibition above about 30%; note: 0% = vehicle wells with enzyme and 100% = no enzyme wells
Sa ugtP lethal: kills S. aureus RN4220 lacking UgtP; S. aureus RN4220 ugtP deletion, OD600 growth, 16 h; growth inhibition, % (no concentration beside the values); 330,000 compounds, 0.54% hits; AID 1259309; in the data active = growth inhibition above about 68%;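 note: plate controls were untreated wells for no effect and antibiotic for full effect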
Numbers without * were called inactive; ! = a repeat was not active.

`Cc1ccc(NC(=S)Nc2ccc(Cl)c(Cl)c2)c(OC(F)F)c1` gave BJeLR viability 8, RN4220 kill 100*, PfHsp40 yeast 1, CCHFV vOTU inh -9 and Sa ugtP lethal 100*.
`O=C1CC(N2CCCCCC2)C(=O)N1c1ccc2c(c1)OCO2` (stereo not drawn) gave BJeLR viability -2, RN4220 kill 20, PfHsp40 yeast 78*, CCHFV vOTU inh 0 and Sa ugtP lethal 14.
`O=C1c2ccccc2-c2nc3ccccc3nc21` gave BJeLR viability -8, RN4220 kill 11, PfHsp40 yeast 6, CCHFV vOTU inh -2 and Sa ugtP lethal 2.
`CN(C)c1ccc(C=c2c3ccccc3n3c2c2ccccc2[n+]3C)cc1` gave PfHsp40 yeast 2 and CCHFV vOTU inh 0.
Cc1ccc(CON=CC2=C(Cl)c3ccccc3CC2)cc1 was read as RN4220 kill -6 and Sa ugtP lethal 95*.
COc1cccc(NC(=O)N2CCc3ccccc3C2)c1 was read as BJeLR viability 3, RN4220 kill 2, PfHsp40 yeast 0, CCHFV vOTU inh 8 and Sa ugtP lethal -1.
Nc1ccc(Cl)cc1C(=O)c1ccccc1 was read as BJeLR viability -1, RN4220 kill 11, PfHsp40 yeast 3, CCHFV vOTU inh 12 and Sa ugtP lethal -4.
`Oc1ccc(-c2nc3ccc4ccccc4c3c3c2CCC3)cc1O` gave BJeLR viability -5, RN4220 kill -4, PfHsp40 yeast 18, CCHFV vOTU inh 0 and Sa ugtP lethal 98*.
For Cc1cccc(OCc2n(CC(=O)OC3CC(C)CCC3C(C)C)c3ccccc3[n+]2C)c1 (stereo not drawn) the results were BJeLR viability 12.
For Cc1cc(S(=O)(=O)c2ccc([N+](=O)[O-])cn2)ccc1Br the results were BJeLR viability 36, RN4220 kill 26, PfHsp40 yeast 2, CCHFV vOTU inh 12 and Sa ugtP lethal 40.
CC(=O)N1CCn2c3c(c4cc(C)ccc42)CCCC31 (stereo not drawn) was read as BJeLR viability -4, RN4220 kill 3, PfHsp40 yeast 0, CCHFV vOTU inh -5 and Sa ugtP lethal -7.
For COc1ccc(C)cc1Nc1c2c(nc3ccccc13)CCC2 the results were BJeLR viability 56*, RN4220 kill 0, PfHsp40 yeast 1, CCHFV vOTU inh -4 and Sa ugtP lethal -2.
For COc1ccc(CCC(=NO)C2(O)CCCCC2)cc1 the results were RN4220 kill 9 and Sa ugtP lethal 12.
For COC(=O)[C@]1(C)CCC[C@@]2(C)C3CC[C@@]4(C)C[C@]3(CCC21)CC(=O)N4 (stereo partly drawn) the results were RN4220 kill 16, PfHsp40 yeast 0, CCHFV vOTU inh -2 and Sa ugtP lethal 14.
`CC(C)c1c(C(=O)NN=Cc2cccc(OCc3ccc(F)cc3)c2)nnn1-c1nonc1N` gave RN4220 kill 45 and Sa ugtP lethal 16.
Screening CCC(=NNC(=O)c1nnn(-c2nonc2N)c1-c1cccc(OC)c1)c1ccc(C)cc1 returned RN4220 kill 4 and Sa ugtP lethal 7.
For O=[N+]([O-])c1ccc(S(=O)(=O)c2ccccc2)nc1 the results were BJeLR viability 5, PfHsp40 yeast 289* and CCHFV vOTU inh 11.
For N=c1c2c(-c3ccccc3)c(-c3ccccc3)n(Cc3ccco3)c2ncn1CCCO the results were BJeLR viability 19, RN4220 kill -5, CCHFV vOTU inh -11 and Sa ugtP lethal 13.
`Oc1ccccc1N=Nc1nc(-c2ccccc2)c(-c2ccccc2)[nH]1` gave BJeLR viability 67*, PfHsp40 yeast inconclusive and CCHFV vOTU inh 7.
Screening CC(=NNC(=O)c1ccco1)c1cccc(NC(=O)c2ccc(C)o2)c1 returned RN4220 kill -3 and Sa ugtP lethal -1.
O=C1CCCN1c1ncc(S(=O)(=O)c2ccc([N+](=O)[O-])cc2)s1 was read as BJeLR viability -2, RN4220 kill 72, PfHsp40 yeast 1, CCHFV vOTU inh -11 and Sa ugtP lethal 75.
For CCN(CC)c1ccc(S(=O)(=O)N2CCOCC2)cc1NC(=O)CSc1nncn1C the results were RN4220 kill 5, PfHsp40 yeast -1, CCHFV vOTU inh 35* and Sa ugtP lethal 9.
For Cc1nc2cc(C(=O)OCC(=O)Nc3cccc(Cl)c3)ccc2n1-c1ccccc1 the results were BJeLR viability -12, RN4220 kill -3, PfHsp40 yeast 2, CCHFV vOTU inh 5 and Sa ugtP lethal 99*.
Screening c1ccc(Nc2nc(-c3ccccc3)nc3ccccc23)cc1 returned BJeLR viability -1, RN4220 kill -14, PfHsp40 yeast 11, CCHFV vOTU inh 2 and Sa ugtP lethal 30.
`O=S(=O)(/C=C/c1ccccc1)NC1CCCCCCC1` gave BJeLR viability -4, RN4220 kill 9, PfHsp40 yeast 70*, CCHFV vOTU inh 11 and Sa ugtP lethal -19.
Screening O=C(NC(=S)N1CCN(c2ccc(C(F)(F)F)cc2[N+](=O)[O-])CC1)c1cccs1 returned BJeLR viability -5, RN4220 kill 21, PfHsp40 yeast 122*, CCHFV vOTU inh 10 and Sa ugtP lethal 13.
For CC(CC(=O)NCc1ccccc1Cl)=NNC(=O)c1ccccn1 the results were RN4220 kill 2 and Sa ugtP lethal 7.
Screening O=C(O)C1Nc2c(O)cc(Cl)c([N+](=O)[O-])c2C2C=CCC12 (stereo not drawn) returned BJeLR viability -3, RN4220 kill 27, PfHsp40 yeast -1, CCHFV vOTU inh 35* and Sa ugtP lethal -20.
For CN(C)Cc1c(C(=O)NN=Cc2ccncc2)nnn1-c1nonc1N the results were RN4220 kill -3 and Sa ugtP lethal -4.
Oc1c(C(Nc2cccc(C(F)(F)F)c2)c2ccncc2)ccc2cccnc12 (stereo not drawn) was read as BJeLR viability 3, RN4220 kill 10, PfHsp40 yeast 381*, CCHFV vOTU inh -5 and Sa ugtP lethal 15.
CCOC(=O)c1cnn(-c2nc(SC)nc3sc4c(c23)CCCC4)c1N was read as BJeLR viability 4, RN4220 kill 100*, PfHsp40 yeast 13, CCHFV vOTU inh 10 and Sa ugtP lethal 100*.
For C=CCN(CC=C)C(=S)NC(=O)c1ccc(OC)c(Br)c1 the results were BJeLR viability -4, RN4220 kill -3, PfHsp40 yeast 56* and Sa ugtP lethal 14.
Screening O=C(/C=C/c1ccccc1[N+](=O)[O-])NCCc1ccc(F)cc1 returned BJeLR viability -3, RN4220 kill -2, PfHsp40 yeast 1, CCHFV vOTU inh 0 and Sa ugtP lethal -9.
COc1cc(C=NNC(=S)NN=Cc2cc(OC)c(OC)c(OC)c2)cc(OC)c1OC was read as RN4220 kill 1 and Sa ugtP lethal 3.
For CSc1nc(Cl)c(Cc2ccc(OC(C)C)cc2)c(N(C)C)n1 the results were BJeLR viability 1, RN4220 kill -13, PfHsp40 yeast 1, CCHFV vOTU inh 18 and Sa ugtP lethal 94*.
CC(C)C1O/C(=N/C(=O)Nc2ccc(Cl)c(Cl)c2)NC1=O (stereo not drawn) was read as BJeLR viability -5, RN4220 kill 100*, PfHsp40 yeast 0, CCHFV vOTU inh -5 and Sa ugtP lethal 100*.
For C=CCc1cc(C=O)cc(OC)c1OCc1ccc(Cl)cc1 the results were BJeLR viability -8, RN4220 kill -4, PfHsp40 yeast 3, CCHFV vOTU inh 13 and Sa ugtP lethal 86*.
O=C1N/C(=N\N=Cc2cccnc2)SC1Cc1ccc(SC(F)F)cc1 (stereo not drawn) was read as RN4220 kill 1 and Sa ugtP lethal -10.
For Cc1cc2nc3ccc(=[N+](C)C)cc-3sc2cc1N the results were BJeLR viability 57*, RN4220 kill 69, PfHsp40 yeast 0 and Sa ugtP lethal 44.
S=C(Nc1cccc(Cl)c1)Nc1cccc2cnccc12 was read as RN4220 kill -11, PfHsp40 yeast 31* and Sa ugtP lethal -27.
